In PubChem BioAssay AID1346378 (National Center for Advancing Translational Sciences (NCATS), 2018):
Several values for one entry are separate records, joined by “and”; a condition that tells them apart may be missing. Equal values may be shown once. In all, about 420,000 compounds went through this assay and about 540 (0.13%) were called active. Rule as the data show it: active = activity change below about -50%; inconclusive = mostly about -30% to -49%; inactive = weaker than that. Many of the other results were omitted from the sample, so actives are more common in it than they were. Some structures have more than one record in an assay (separate samples or runs), and their calls can disagree.
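Also: -100% = wells without enzyme as full effect.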

These compounds were tested against Phosphatidylinositol 4-kinase type 2-alpha (Homo sapiens) (UniProt Q9BTU6) (assay: qHTS for small molecular inhibitors of PI4K2A). Conditions: purified PI4K2A, ADP-Glo luminescence, 1 h; at 76.9 µM, stronger effect = lower value.
Chain of Phosphatidylinositol 4-kinase type 2-alpha (Homo sapiens) (Q9BTU6 whole entry, looked up): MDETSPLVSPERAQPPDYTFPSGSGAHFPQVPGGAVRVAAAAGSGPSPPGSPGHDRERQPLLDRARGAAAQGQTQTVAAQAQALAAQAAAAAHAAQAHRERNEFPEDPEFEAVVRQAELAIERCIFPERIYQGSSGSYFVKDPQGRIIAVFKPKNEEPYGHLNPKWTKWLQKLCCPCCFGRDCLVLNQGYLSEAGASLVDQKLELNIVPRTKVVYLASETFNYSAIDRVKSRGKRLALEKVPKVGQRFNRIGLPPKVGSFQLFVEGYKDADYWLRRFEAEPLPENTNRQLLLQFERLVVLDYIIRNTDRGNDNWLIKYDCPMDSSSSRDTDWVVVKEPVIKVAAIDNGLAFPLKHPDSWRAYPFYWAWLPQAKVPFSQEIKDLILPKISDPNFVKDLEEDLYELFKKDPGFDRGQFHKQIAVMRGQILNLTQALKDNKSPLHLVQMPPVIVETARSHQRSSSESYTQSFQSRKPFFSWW
Summary of the method: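 ADP-Glo luminescence measured ADP generated by PI4K2A enzyme (4 ug/mL before mixing) with 1.2 mM PI substrate (pre-mix) and 300 microM ATP (pre-mix). Tris pH7.5 buffer with MgCl2, Triton X-100; 1 h reaction at ambient temperature.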
`CCCn1c(=O)c2[nH]c(-c3ccc(OCC(=O)NCCN)cc3)nc2n(CCC)c1=O` was tested, and the activity change, negative = inhibition was -1.34% (inactive).
For `CCCCOCCOC(=O)c1cccnc1`, the activity change, negative = inhibition was 0.377% (inactive).
With `CCOc1ccc(NC(=O)N(CC(C)C)CC(C)C)cc1` the activity change, negative = inhibition was 7.41% (inactive).
For `COc1ccc(Nc2ncc(C(=O)Nc3cc(C)ccc3OC)c3ccccc23)cc1`, the activity change, negative = inhibition was 2.21% (inactive).
In the case of `Cc1ccc(C(=O)COC(=O)C(Cc2c[nH]c3ccccc23)NC(=O)c2ccc(Br)cc2)cc1` (stereo not given), the activity change, negative = inhibition is reported as 1.44% (inactive).
For `CN[C@@H]1[C@@H](O)[C@@H](O[C@@H]2[C@H](O)[C@H](O[C@H]3OC(CN)=CC[C@H]3N)[C@@H](N)C[C@H]2N)OCC1(C)O` (stereo not given in full), the activity change, negative = inhibition was 3.62% (inactive).
For `CCC(=O)Nc1cccc(-c2nc3cc(C)ccc3o2)c1`, the activity change, negative = inhibition was -9.07% (inactive).
With `CC(=O)Nc1ccc(NC(=O)c2cc3sccc3n2Cc2ccc(F)cc2)cc1` the activity change, negative = inhibition was -0.493% (inactive).
With `O=C(Nc1ccc(C(=O)O)c(O)c1)c1ccccc1` the activity change, negative = inhibition was -14.9% (inactive) and -50.4% (active).
`COc1ccc(/C=C/c2nc(C#N)c(NCc3ccc(F)cc3)o2)cc1OC` was tested, and the activity change, negative = inhibition was 3.37% (inactive).
With `CC1=NN(c2ccc(Cl)c(C(=O)O)c2)C(=O)/C1=C/c1ccc(-c2ccccc2[N+](=O)[O-])o1` the activity change, negative = inhibition was -58.6% (active).
`Nc1[nH][nH]c(=O)c1N=Nc1ccc2c(c1)OCO2` was tested, and the activity change, negative = inhibition was -6.7% (inactive).
For `CCOc1ccc(NC(=O)Cn2cc(C(=O)c3ccc(C)cc3)c(=O)c3cc4c(cc32)OCCO4)cc1`, the activity change, negative = inhibition was -5.72% (inactive).
In the case of `CC(C)C[C@H](NC(=O)[C@H](O)[C@H](N)Cc1ccccc1)C(=O)O`, the activity change, negative = inhibition is reported as -0.0848% (inactive).
With `COC(=O)c1ccccc1NC(=O)c1cc(-c2ccccc2O)no1` the activity change, negative = inhibition was -2.41% (inactive).
With `O=c1ccc2c(-c3ccccc3S(=O)(=O)O)c3ccc(O)c(O)c3oc-2c1O` the activity change, negative = inhibition was -68% (active).
In the case of `O=C1Cc2cc(S(=O)(=O)Nc3ccc(OC(F)(F)F)cc3)cc3c2N1CCC3`, the activity change, negative = inhibition is reported as -2.44% (inactive).
For `Nc1ncnc2c1c(I)cn2[C@@H]1C[C@H](N)[C@@H](O)[C@H]1O`, the activity change, negative = inhibition was -21.5% (inactive).
In the case of `CCN(CCCNC(=O)c1ccc(Sc2ccc(C)cc2)c(NC(C)=O)c1)c1cccc(C)c1`, the activity change, negative = inhibition is reported as 2.25% (inactive).
In the case of `O=C(CC1Oc2ccccc2NC1=O)NCc1ccc(F)cc1` (stereo not given), the activity change, negative = inhibition is reported as -3.94% (inactive).
With `CCOc1ccccc1NC(=O)Cn1c(=O)n(-c2cccc(C)c2)c(=O)c2c1c1cc(OC)ccc1n2C` the activity change, negative = inhibition was 5.68% (inactive).
In the case of `COc1ccc(C2CC(=O)Nc3c2c(=O)nc2c(C)cccn32)cc1OC` (stereo not given), the activity change, negative = inhibition is reported as -1.68% (inactive).
With `Cc1ccc(CNC(=O)CSc2c(C)cnc3c2c(=O)n(C)c(=O)n3C)cc1` the activity change, negative = inhibition was -1.23% (inactive).
For `Cc1ccc2ncc(C(=O)Nc3ccc(OC(F)(F)F)cc3)c(=O)n2c1`, the activity change, negative = inhibition was -0.27% (inactive).
With `CCCCCn1c(=O)[nH]c2cc(C(=O)Nc3ccc(F)cc3)ccc2c1=O` the activity change, negative = inhibition was 3.49% (inactive).
With `COc1cccc(-c2cc(C(=O)Nc3ccc(C)cc3)[nH]n2)c1` the activity change, negative = inhibition was -3.12% (inactive).
`CCS(=O)(=O)N1CCc2cc(C(=O)NCc3ccc(OC)cc3)ccc21` was tested, and the activity change, negative = inhibition was -0.384% (inactive).
For `CC(=O)c1c(C)n(S(=O)(=O)c2ccc(Cl)cc2)c2ccc(NS(=O)(=O)c3ccc(Cl)cc3)cc12`, the activity change, negative = inhibition was 2.95% (inactive).
For `CCOCCCNC(=O)c1c(NC(=O)Cc2coc3ccc(C)cc23)sc2c1CCC2`, the activity change, negative = inhibition was -1.23% (inactive).
With `O=C(Cn1ccc(=O)[nH]c1=O)Nc1ccc(C(=O)O)c(O)c1` the activity change, negative = inhibition was -9.18% (inactive).
`O=C(c1ccc2c(c1)N(Cc1ccccc1)C(=O)c1ccccc1S2(=O)=O)N1CCC(Cc2ccccc2)CC1` was tested, and the activity change, negative = inhibition was -3.09% (inactive).
With `Cc1cccc(C)c1NC(=O)c1ccc(N)cc1` the activity change, negative = inhibition was 2.75% (inactive).
In the case of `Cc1[nH][nH]c(=O)c1C(c1ccc(-c2ccc(Cl)cc2)o1)c1c(C)[nH][nH]c1=O`, the activity change, negative = inhibition is reported as -14% (inactive).
For `NC1CCN(O)C1=O` (stereo not given), the activity change, negative = inhibition was 0.196% (inactive).
In the case of `COc1cc(C(=O)OC2CCOC2=O)c([N+](=O)[O-])cc1OC` (stereo not given), the activity change, negative = inhibition is reported as 0.815% (inactive).
For `COCCCN1CCC(NC(=O)c2cc(Cl)c(N)c3c2OCC3)CC1`, the activity change, negative = inhibition was -0.718% (inactive).
For `CCc1ccc(NC(=O)c2cc(S(=O)(=O)NC3CCCCCC3)ccc2F)cc1`, the activity change, negative = inhibition was 1.04% (inactive).
In the case of `CCN(C(=O)Cn1cc(S(=O)(=O)N2CCN(c3ccccc3F)CC2)c2ccccc2c1=O)c1ccc(C)c(C)c1`, the activity change, negative = inhibition is reported as -1.44% (inactive).
`CC(=O)c1ccc(NC(=O)c2nc3nc(C)cc(C(F)F)n3n2)cc1` was tested, and the activity change, negative = inhibition was 0.438% (inactive).
With `CCOC(=O)c1ccc(-c2ccc(/C=C(\C#N)C(=O)Nc3ccc(OCC)cc3)o2)cc1` the activity change, negative = inhibition was -0.67% (inactive).
In the case of `CCOc1ccc(C(NC(=O)c2cc(OC)c(OC)c(OC)c2)c2cc(Cl)c3cccnc3c2O)cc1` (stereo not given), the activity change, negative = inhibition is reported as -3.07% (inactive).
For `Cc1cc(C)c(NC(=O)CN2C(=O)c3cccnc3Oc3ccc(Cl)cc32)c(C)c1`, the activity change, negative = inhibition was -3.1% (inactive).
For `COc1cccc(C(=O)Nc2ccc(N3CCCC3)cc2)c1`, the activity change, negative = inhibition was -68.3% (active).
For `Nc1ncnc2c1cnn2C1CC(O)C(CO)O1` (stereo not given), the activity change, negative = inhibition was -25.1% (inactive).
With `COc1ccc(-c2nnc(SCC(=O)Nc3ccc(C(C)C)cc3)nc2-c2ccc(OC)c(OC)c2)cc1OC` the activity change, negative = inhibition was 0.608% (inactive).
With `Nc1ccc2nc3c(=O)[nH]c(=S)[nH]c3nc2c1` the activity change, negative = inhibition was -58.2% (active).
With `Cc1ccc(-n2nc(C)c(C(=O)O)c2-n2cccc2)cc1` the activity change, negative = inhibition was 3.8% (inactive).
With `COC(=O)c1nc(Cl)c(Cl)nc1N` the activity change, negative = inhibition was 2.02% (inactive).
`OCC1OC(n2cnc3c(N4CCCC4)ncnc32)C(O)C1O` (stereo not given) was tested, and the activity change, negative = inhibition was -0.936% (inactive).
For `CCCCCn1c(=O)[nH]c2cc(C(=O)NCCN(C)CCCC)ccc2c1=O`, the activity change, negative = inhibition was 3.6% (inactive).
`COc1ccc(-c2cc(=O)oc3cc(OC(C)C(=O)NCC4CCC(C(=O)O)CC4)ccc23)cc1` (stereo not given) was tested, and the activity change, negative = inhibition was -0.472% (inactive).
For `O=C(CSc1cn(CC(=O)N2CCOCC2)c2ccccc12)Nc1ccccc1`, the activity change, negative = inhibition was -0.303% (inactive).
In the case of `CCOCCCn1c(SCC(=O)Nc2ccc(CC)cc2)nc2ccccc2c1=O`, the activity change, negative = inhibition is reported as 2.57% (inactive).
With `CN(Cc1ccccc1)C(=O)c1cn(C)c2ccc(S(=O)(=O)N(C)C3CCCCC3)cc2c1=O` the activity change, negative = inhibition was 2.24% (inactive).
`O=C(CC1C(=O)N(c2ccccc2)C(=O)N1CCc1cccs1)Nc1ccc(F)cc1` (stereo not given) was tested, and the activity change, negative = inhibition was 3.68% (inactive).
